A selection: hits, their analogues and other compounds. The true share with any hit is near 4.6%.
PfHsp90 set2 = inhibits growth of yeast expressing Plasmodium falciparum Hsp90 | S. cerevisiae expressing PfHsp90, BacTiter-Glo ATP, 48 h; yeast lacking PDR1 and PDR3 efflux regulators | inhibition, % at 9.4 µM | 0.32% of 310,000 active;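 active means every replicate shows inhibition above about 80%, whatever the replicate mean, limit read from the data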;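 further: 0% = DMSO neutral controls and 100% = 20 µM radicicol positive controls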
NALP3 yeast inh = inhibitors of NALP3 inflammasome in yeast; Yeast reconstituted NLRP3/ASC/caspase-1, beta-gal luminescence, 24 h; inhibition, % at 10 µM; 0.39% of 330,000 active;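 active means inhibition of 50% or more; inactive means inhibition below 50%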;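 further: plate controls were induced DMSO wells for no effect and uninduced yeast grown without galactose for full effect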
tim10-1 inh = tim10-1 yeast growth inhibition; S. cerevisiae tim10-1 ts strain growth, BacTiter-Glo, 24 h; inhibition, % at 20 µM; 2.2% of 330,000 active; AID 463190;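 active means inhibition of at least 40%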;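 further: mutant grown at 25 °C; 0% = DMSO wells with yeast and 100% = wells holding no yeast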
tim23-1 inh = growth inhibitors of tim23-1 mutant yeast | S. cerevisiae tim23-1 growth, BacTiter-Glo luminescence, 24 h | inhibition, % at 20 µM | 1.3% of 330,000 active | AID 463212;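 active means growth inhibition of the mutant yeast at or above 50%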;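 further: temperature-sensitive mutant grown at 25 °C; plate controls were DMSO-treated mutant yeast for no effect and medium wells lacking yeast for full effect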
TIM10 inh = growth inhibitors of TIM10 yeast strain; S. cerevisiae TIM10 strain growth, BacTiter-Glo luminescence, 24 h; inhibition, % at 10 µM; 1.4% of 330,000 active; AID 463195;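 active means inhibition of 40% or more at the single tested concentration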;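 further: wild-type TIM10 isogenic control strain grown at permissive 25 °C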
SKKanGAS inh = inhibitors of SKKanGAS S. pyogenes growth in kanamycin (SK-promoter or general growth effect); BacTiter-Glo, 6 h; inhibition, % at 7.5 µM; 1.3% of 300,000 active; AID 1662;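 active means mean replicate score, as percent of positive control median, at least 50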;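 further: strain carries kanamycin resistance gene driven by streptokinase promoter and grows in 40 µg/ml kanamycin; loss of luminescence reflects streptokinase promoter inhibition or plain growth inhibition; 0% = median of DMSO wells and 100% = positive control at its reference dose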
TIM10 conf = confirmation of TIM10 yeast growth inhibitors. inhibition, % at 10 µM. AID 463215. shares compounds with TIM10 inh. S. cerevisiae tim10 strain growth, BacTiter-Glo luminescence, 24 h. 63% of 4,600 active;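 active means inhibition of yeast growth at or above a set limit in either of two replicates at 10 µM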;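 further: this counterscreen used the strain with wild-type TIM10; 0% = yeast with DMSO and 100% = medium wells lacking yeast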
Starred values were filed as active, the others as inactive; ? = inconclusive; / = no result shown.

SMILES	PfHsp90 set2	NALP3 yeast inh	tim10-1 inh	tim23-1 inh	TIM10 inh	SKKanGAS inh	TIM10 conf
O=C1CS/C(=C/C(=O)c2ccccc2)N1	-4	46	-25	35	5	-1	/
CN(CC(=O)Nc1ccc(F)cc1)C(=O)CSc1ncccn1	10	1	-6	8	1	-6	/
Cc1cccc(NC(=O)CN2C(=O)S/C(=C\c3ccc(-c4cccc(C(=O)O)c4C)o3)C2=O)c1	2	23	25	17	9	?	/
Cc1ccc2nc(/C(C#N)=C/c3ccc(-c4ccccc4C(=O)O)o3)[nH]c2c1	-7	11	9	14	2	14	/
COCCn1c(N)c(N(Cc2ccccc2)C(=O)c2cc(=O)[nH]c3ccccc23)c(=O)[nH]c1=O	7	10	-9	-7	41*	/	-18
CN1C(=O)C2C(c3ccc(N(C)C)cc3)NN(Cc3ccccc3)C2C1=O (stereo not given)	31	34	-42	-3	-12	11	/
C=CCNC(=S)N/N=C/c1ccc(-c2ccc(OC)cc2)o1	-34	12	15	17	42*	-20	36*
O=C(OCc1nc2ccccc2s1)c1ccc(Br)o1	-13	6	13	17	3	-2	/
O=C(NC1CCS(=O)(=O)C1)c1ccc(S(=O)(=O)N2CCCCC2)cc1 (stereo not given)	-1	2	-4	10	-2	2	/
Cc1cc(F)ccc1NCc1cc2c(cc1[N+](=O)[O-])OCO2	66	5	29	34	45*	9	41*
O=C1c2ccccc2NC(c2ccco2)N1O (stereo not given)	-16	21	0	2	10	-8	/
COc1ccc(C(c2nnnn2C2CCCC2)N2CCc3ccccc3C2)cc1OC (stereo not given)	14	/	/	/	/	1	/
CCc1nc2ccccc2n1CC(O)COCC1CC=CCC1 (stereo not given)	-10	25	-2	27	-2	-4	/
COc1ccc(C2(C(=O)c3ccccc3)C(=O)c3ccccc3C2=O)cc1	3	17	10	35	10	-2	/
CCOC(=O)CSc1nnc(-c2ccoc2C)n1-c1ccc(C)cc1	8	3	28	25	8	-5	/
Cc1ccc(C(=O)NC(=S)Nc2ccccc2C(F)(F)F)cc1	-19	21	26	28	40*	7	12
Cc1c(Cl)cccc1NC(=S)NCCc1ccc(Cl)cc1	-12	20	23	32	22	30	/
NC(=O)CC(NC(=O)c1cccc(Br)c1)c1ccc(NCCN2CCOCC2)c([N+](=O)[O-])c1 (stereo not given)	/	-4	7	-5	43*	-2	-12
O=C(NC(=S)N(CCCCO)C1CCCCC1)c1sc2ccccc2c1Cl	-35	14	22	42	43*	89*	14
O=C(Nc1ccncc1)c1cn(-c2ccccc2)nc1-c1cccs1	/	22	34	17	44*	6	53*
COc1ccc(-c2nn(-c3ccccc3)cc2C(=O)Nc2nccs2)cc1	-25	16	36	45	43*	-4	30
N#C/C(=C\c1ccc(C(=O)O)cc1)S(=O)(=O)c1cc(Br)ccc1Br	/	13	32	45	42*	0	18
Cc1cc(C)cc(CC2CC(=O)N(c3ccc(Cl)cn3)C2=O)c1 (stereo not given)	18	25	29	48	51*	-5	23
CC(C)COP(=O)(OCC(C)C)C(Nc1ccccc1)c1ccc(F)cc1 (stereo not given)	-15	4	15	46	25	0	/
O=C(Nc1ccc(N2CCN(C(=O)c3ccccc3)CC2)c(Cl)c1)c1ccco1	-14	20	15	22	45*	7	36*
SMILES	PfHsp90 set2	NALP3 yeast inh	tim10-1 inh	tim23-1 inh	TIM10 inh	SKKanGAS inh	TIM10 conf
Cc1cccc(-n2c(-c3csc(C)c3C)n[nH]c2=S)c1	-35	27	39	28	44*	-8	-20
O=C(C1Cc2ccccc2CN1S(=O)(=O)c1cccs1)N1CCCCCC1 (stereo not given)	-5	-4	33	31	44*	-5	33*
Cc1c(C(=O)N2CCN(S(=O)(=O)c3ccccc3)CC2)oc2ccccc12	9	-16	38	46	47*	/	32*
CN(CC1COc2ccccc2O1)C(=S)Nc1ccccc1F (stereo not given)	12	32	28	43	41*	1	26
Cc1ccc(/C=c2\sc3nc(-c4ccco4)nn3c2=O)o1	-51	31	25	16	7	38	/
COc1ccc(CCN(C)C(=O)c2cc(-c3ccc(C)cc3)nc3ccccc23)cc1OC	-1	6	-19	-4	-29	4	/
COc1ccc(Br)cc1CNC(=O)Nc1cccs1	/	8	29	13	51*	2	39*
CCc1cc(-c2n[nH]c(=S)n2C(C)c2ccccc2)cs1 (stereo not given)	/	0	26	40	41*	-7	20
Cc1cccc(CSCCNC(=S)Nc2ccccc2)c1	-12	39	35	45	48*	-9	28
CN(C)C(=O)c1ccc(NC(=O)CN2CCc3cc4c(cc3C2)OCCCO4)cc1	27	9	13	5	-1	-1	/
CCCn1cc(NC(=O)c2cc(-c3ccccc3)on2)cn1	1	47	28	41	43*	-12	41*
O=S(=O)(/N=C(/Nc1cccc2ccccc12)c1ccccc1)c1cccs1	-7	-29	24	30	43*	0	23
Cc1cc(C)cc(C(=O)NC(CC(N)=O)c2ccc(N3CCN(c4ccccc4)CC3)c([N+](=O)[O-])c2)c1 (stereo not given)	-10	8	-1	6	49*	13	-5
CCCc1cc(C(=O)N2CCN(c3ccccc3C)CC2)cs1	/	-49	32	34	40*	4	36*
Cc1cc(-c2cc(C(=O)NC3CCCC3)on2)nc(NC2CCCC2)n1	29	18	-11	13	-6	10	/
O=C(CN1C(=O)C2CCCCC2C1=O)Nc1cccc([N+](=O)[O-])c1 (stereo not given)	/	16	14	12	2	-7	/
O=c1oc2ccccc2nc1/C=C(\O)c1ccccc1	/	37	-48	-31	-68	-1	/
O=C(Nc1ccc(NC(=O)C2CCCCC2)nc1)c1cccs1	5	-9	22	47	47*	-5	23

High-throughput results deposited in PubChem by several laboratories.
